Z-score data for 14 molecules are collected here from PubChem BioAssay.

Assay [1] in a line: compound effects on lung adenocarcinoma cell viability – A549, calcein-AM fluorescence, 48 h, basal, profiling panel (AID 1162). Conditions: higher = more signal.
Assay [2] in a line: compound effects on differentiated 3T3-L1 adipocyte viability – cell-based, 3T3-L1 adipocytes, calcein-AM fluorescence, 48 h, basal, profiling panel (AID 1163). Conditions: 3T3-L1 adipocytes viability, higher = more signal.
Assay [3] in a line: compound effects on hepatocellular carcinoma cell viability – HepG2, calcein-AM fluorescence, 48 h, basal, profiling panel (AID 1164). Conditions: higher = more signal.
Assay [4] in a line: compound effects on multiple myeloma cell viability – MM1S, calcein-AM fluorescence, 48 h, basal, profiling panel (AID 1165). Conditions: higher = more signal.
Assay [5] is described as follows: calcein-AM signal in unstimulated myeloma cells – cell-based, calcein-AM fluorescence, 48 h, PK04 Diversity Set, profiling panel (AID 1166).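 Further: cells grown under basal conditions without added stimulus.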 Conditions: RPMI8226 myeloma viability, higher = more signal.
Assay [6] can be described thus: JC-1 mitochondrial signal, unstimulated HepG2 cells – cell-based, JC-1 fluorescence, 24 h, 100 nL compound, profiling panel (AID 1167). Conditions: HepG2 mitochondrial potential, higher = more signal.
A short description of assay [7]: JC-1 mitochondrial signal, unstimulated adipocytes – cell-based, JC-1 fluorescence, 3T3-L1 adipocytes, 24 h, 100 nL compound, profiling panel (AID 1168). Conditions: JC-1 mitochondrial fluorescence, higher = more signal, called active from +8 up or from −8 down.
Assay [8] can be described thus: JC-1 mitochondrial signal, unstimulated myeloma cells – cell-based, JC-1 fluorescence, RPMI8226, 24 h, 100 nL compound, profiling panel (AID 1169). Conditions: JC-1 mitochondrial potential fluorescence, higher = more signal.
Assay [9] is described as follows: JC-1 mitochondrial signal, unstimulated MM1S myeloma – cell-based, JC-1 fluorescence, 24 h, 100 nL compound, profiling panel (AID 1170). Conditions: MM1S mitochondrial potential, higher = more signal.
Assay [10] in a line: resazurin metabolic signal in A549 cells – cell-based, resazurin fluorescence, 24 h, PK04 Diversity Set, profiling panel (AID 1171). Conditions: A549 viability, higher = more signal, called active from +8 up or from −8 down. For orientation: The colour change of resazurin is a common sign of viable cells or microbes.

The source made the active and inactive calls.
Further: test concentration not given here.

For the molecule `C[C@H]1NC(=O)C([C@@H](C)OCc2ccccc2)NC(=O)[C@@]23C(=O)N[C@@H](Cc4ccccc4)C2[C@H](C)[C@@]2(C)O[C@H]2C3/C=C/CC/C=C/CNC1=O` (stereo not given in full), the z-score in [1] was 0.33; in assay [2] it was 0.221; in assay [3] it was 0.456; in [4], -0.728; in assay [5] it was -1.2; in assay [6], 2.67. For the same molecule, the z-score is 0.434 (inactive) in [7], 0.452 in assay [8], 1.84 in assay [9] and -0.757 (inactive) in assay [10].
Turning to `CN(C)C(=O)[C@@]1(CCS(=O)(=O)c2ccccc2)N=C(c2ccc(OCCCO)cc2)O[C@H]1c1ccccc1CN=[N+]=[N-]`, the z-score was 1.29 in [1]; 0.828 in assay [2]; -0.294 in [3]; -0.582 in assay [4]; -0.314 in [5]; 0.548 in assay [6]. Besides, the z-score in [7] was -0.264 (inactive); in assay [8] it was -0.114; in [9] it was -1.31; in assay [10], 0.712 (inactive).
Consider `COc1ccc([Si](C)(C)[C@H]2[C@H](CC(=O)N3CCC[C@H]3CO)O[C@@]3(C(=O)N(Cc4ccc(N5C(=O)c6cccc7cccc5c67)cc4)c4ccccc43)[C@@H]2C)cc1`, for which the z-score is -0.706 in assay [1]; 0.867 in assay [2]; -0.154 in [3]; -2.87 in assay [4]; -4.2 in assay [5]; 2.16 in assay [6]. The z-score in assay [7] is 1.44 (inactive); in [8] it was -1.1; in assay [9], 0.28; in assay [10], -1.28 (inactive).
On to `NCCCCCCNC(=O)[C@H]1C[C@H]2C(=O)N3CCC[C@H]3C(=O)N2[C@H]1c1ccc(O)cc1`, for which the z-score is -0.194 in [1]; 1.14 in [2]; -1.01 in [3]; -0.346 in assay [4]; -0.707 in [5]; -0.806 in assay [6]. The z-score in assay [7] is -1.34 (inactive); in [8], 0.26; in assay [9] it was 0.698; in assay [10], -0.608 (inactive).
Regarding `COc1ccc([Si](C)(C)[C@H]2[C@H](CCO)O[C@@]3(C(=O)N(Cc4cccc(N5CCOC5=O)c4)c4ccccc43)[C@@H]2C)cc1`, the z-score was -0.162 in [1]; -0.824 in assay [2]; -0.925 in [3]; -2.43 in assay [4]; -3.25 in assay [5]; -0.0995 in [6]. Moreover, the z-score in assay [7] is 2.01 (inactive); in [8], -1.09; in assay [9], -1.79; in assay [10], -2.22 (inactive).
In the case of `C=CC[C@]1(C(=O)N(C)C)N=C(c2ccc(OCCCO)cc2)O[C@H]1c1ccccc1`, the z-score in assay [1] is 0.203; in assay [2] it was 1.17; in assay [3], -0.308; in assay [4] it was -0.27; in assay [5], -1.19; in assay [6], 1.5. Also, the z-score in assay [7] was 0.644 (inactive); in assay [8], -0.741; in assay [9], -1.33; in assay [10] it was 1.32 (inactive).
For `NC(=O)NCC#Cc1ccc2c(c1)[C@]1(C(=O)N2)[C@H](c2ccc(OCCO)cc2)N2[C@H](c3ccccc3)[C@H](c3ccccc3)OC(=O)[C@H]2[C@@H]1C(=O)N1CCCCCCC1`, the z-score in [1] was -0.702; in assay [2], -0.467; in assay [3], -0.455; in assay [4] it was 0.135; in [5] it was -1.31; in [6], -1.76. Moreover, the z-score in assay [7] was -1.87 (inactive); in [8], -0.638; in assay [9] it was -1.02; in assay [10], 0.252 (inactive).
Consider `COc1cc(NN2C(C(O)c3ccc(I)cc3)C=CC3C(=O)N(C)C(=O)C32)cc(OC)c1OC` (stereo not given), for which the z-score was -0.0595 in assay [1]; 0.459 in assay [2]; 0.196 in [3]; -0.07 in [4]; 0.24 in assay [5]; -0.461 in assay [6]. Further, the z-score in assay [7] is 0.0122 (inactive); in assay [8], -0.335; in assay [9] it was -0.311; in assay [10], -1.42 (inactive).
For the molecule `C[N+](C)(C)CCCCCCNC(=O)[C@@H]1C[C@@H]2C(=O)NCC(=O)N2[C@@H]1c1ccc(O)cc1`, the z-score in [1] is -0.261; in assay [2], -0.166; in assay [3], 0.517; in assay [4] it was -0.0232; in assay [5], 0.0324; in [6], -1.58. In addition, the z-score in assay [7] was 0.251 (inactive); in assay [8], -0.0725; in assay [9], -0.534; in assay [10], 0.28 (inactive).
Regarding `CCOC(=O)C[C@H]1[C@H](OC(=O)Cc2ccc3c(c2)OCO3)[C@@H](NC(=O)c2ccccc2)c2cc(OCCCO)ccc2N1C(=O)c1ccc2ccccc2n1`, the z-score was 1.86 in assay [1]; 1.08 in assay [2]; 1.8 in assay [3]; -0.198 in assay [4]; -0.243 in assay [5]; 1.12 in assay [6]. The z-score in [7] was 0.607 (inactive); in assay [8] it was -0.156; in assay [9], -0.178; in assay [10], -1.38 (inactive).
`COC(=O)[C@]1(Cc2ccccc2CN=[N+]=[N-])N=C(c2ccc(OCCCO)cc2)O[C@@H]1c1ccccc1`: the z-score in assay [1] is -3.05; in [2] it was 0.371; in [3], -4.37; in assay [4], -3.58; in assay [5] it was -3.96; in assay [6], -1.05. In addition, the z-score in assay [7] is 0.199 (inactive); in assay [8], -1.05; in [9] it was -2.7; in assay [10], -2.91 (inactive).
On to `C=CCC(OC(C)=O)[C@@H]1[C@@H](N(Cc2ccc(-c3cccc(C(F)(F)F)c3)o2)C(=O)c2cccc3ccccc23)c2cc(OCCCO)ccc2N1C(=O)c1ccc(-c2ccccc2)cc1` (stereo not given in full), for which the z-score in [1] is 0.558; in assay [2] it was 0.865; in [3], -0.382; in assay [4], -1.04; in assay [5], -1.23; in assay [6] it was 2.41. Besides, the z-score in [7] was -2.44 (inactive); in [8] it was 0.00531; in assay [9], 0.988; in assay [10], -0.93 (inactive).
As to `COCCCNC(=O)[C@]1(Cc2ccccc2CN=[N+]=[N-])N=C(c2ccc(OCCCO)cc2)O[C@@H]1c1ccccc1CN=[N+]=[N-]`, the z-score in [1] was -0.386; in assay [2], 0.0035; in assay [3], -0.918; in assay [4], -2.79; in assay [5] it was -4.22; in assay [6], 1.31. The z-score in assay [7] was -0.907 (inactive); in assay [8], -1.18; in assay [9], -1.73; in [10], -0.241 (inactive).
In the case of `COc1ccc(C#Cc2ccc3c(c2)[C@]2(C(=O)N3)[C@H](C(N)=O)[C@H]3C(=O)O[C@H](c4ccccc4)[C@H](c4ccccc4)N3[C@@H]2c2ccc(O)cc2)cc1`, the z-score was -0.765 in [1]; 0.13 in assay [2]; -4.5 in assay [3]; -3.29 in [4]; -4.56 in assay [5]; -3.11 in assay [6]. Moreover, the z-score in assay [7] was 0.283 (inactive); in assay [8], -1.1; in assay [9], -2.28; in assay [10], -1.05 (inactive).
